Out of some 410,000 compounds screened, about 530 (0.13%) were called active. Another 5% or so got no clear call; they are omitted. The call rests on the fitted dose curve; in most records, active means well fitted inhibition curve with a large enough effect; inconclusive means small, poorly fitted or top-dose-only effect, or another doubt; inactive means no such curve, though single readings can be large or run the other way. Shown is part of a subset that was picked to be rich in actives.
On the % scale 0 is the no-effect control and ±100 the full control effect; potency means the concentration at half of the fitted maximal effect.

The assay in a line: qHTS of GLP-1 Receptor Inverse Agonists: Cytotox Screen.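 Further: loss of luciferase light is scored as toxicity.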 The note with it: HEK293 cAMP-luciferase reporter cells, luminescence, 24 h; series mostly up to 38.3 µM; activity change, negative = inhibition: at the top concentration. The essentials: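 MLSMR compounds, 24 hr on cells at 37 deg C/5% CO2; luminescence after luciferase reagent (12 min RT). Inhibition counted as the undesired cytotoxic outcome.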
On to `CCOc1ccc(N(Cc2ccccc2)C(=O)c2nc(S(C)(=O)=O)ncc2Cl)cc1`, for which the Potency was 7.94 µM (active).

`COc1cc(OC)cc(C(=O)NCCc2csc3nc(-c4ccccc4F)nn23)c1`: the “activity change, negative = inhibition” value was -13.8% (inactive).

For `COc1cccc(NC(=S)NC(=O)c2c(Cl)c(C)nn2C)c1`, the “activity change, negative = inhibition” value was 0.241% (inactive).

With `CCc1ccccc1N1CN(Cc2ccco2)CNC1=S`, the “activity change, negative = inhibition” value is 1.02% (inactive).

As to `CC1=NN(C(=O)CCc2ccccc2O)C(O)(C(F)(F)F)C1` (configuration not stated), the “activity change, negative = inhibition” value is -13.2% (inactive).

Regarding `O=S(=O)(c1ccc2nc(N3CCN(c4cccc(Cl)c4)CC3)ccc2c1)N1CCCCC1`, the “activity change, negative = inhibition” value was -3.17% (inactive).

As for `CCOc1ccc(NC(=O)c2cc3c(=O)n(Cc4cccs4)ccc3nc2C)cc1`, the “activity change, negative = inhibition” value is -11.3% (inactive).

In the case of `CCOc1ccc(N(Cc2ccccc2)C(=O)c2nc(SCC)ncc2Cl)cc1`, the “activity change, negative = inhibition” value is 1.37% (inactive).

Consider `CC(C)C12CN3CC(C(C)C)(CN(C1)C3c1ccc(OCc3ccccc3)cc1)C2=O` (configuration not stated), for which the “activity change, negative = inhibition” value was -5.12% (inactive).

Consider `COc1ccc(C(F)(F)F)cc1NC(=O)c1sc2nc(-c3cccs3)ccc2c1N`, for which the “activity change, negative = inhibition” value is 42.7% (inactive).

On to `Cc1cccc(NC(=O)C2CCN(S(=O)(=O)c3c(C)noc3/C=C/c3ccco3)CC2)c1`, for which the “activity change, negative = inhibition” value was 14% (inactive).

As to `O=C(NCC12CC3CC(CC(C3)C1)C2)c1cc2nc(-c3ccccc3)cc(C(F)(F)F)n2n1`, the “activity change, negative = inhibition” value was -16.7% (inactive).

In the case of `COCCNC(=O)CSc1c(C)cnc2c1c(=O)n(C)c(=O)n2C`, the “activity change, negative = inhibition” value is 5.33% (inactive).

On to `CC(=O)N1c2ccccc2CC1C(=O)N1CCN(c2ccc(F)cc2)CC1` (configuration not stated), for which the “activity change, negative = inhibition” value was -1.77% (inactive).

On to `COc1ccc(-n2c(SC)nc3sc4c(c3c2=O)CCN(C(C)=O)C4)cc1`, for which the “activity change, negative = inhibition” value was 1.79% (inactive).

Regarding `COc1cc(C(=O)N2CCN(C(=O)COc3cccc(C)c3)CC2)cc(OC)c1OC`, the “activity change, negative = inhibition” value is -5.09% (inactive).

Consider `N#C/C(=C\c1ccccc1F)c1nc2ccccc2c(=O)[nH]1`, for which the “activity change, negative = inhibition” value was 3.51% (inactive).

Consider `CCC1CCCCN1Cc1c(O)ccc2c(=O)c(Oc3ccccc3Cl)c(C(F)(F)F)oc12` (configuration not stated), for which the “activity change, negative = inhibition” value is -12.2% (inactive).

Turning to `COc1ccc(-c2nn(-c3ccccc3)cc2/C=N/Nc2ccccn2)cc1OC`, the Potency is 5.01 µM (active).

Regarding `Cc1ccc2c(c1)-c1c(cnn1CC(=O)Nc1ccccc1C#N)CO2`, the “activity change, negative = inhibition” value was -10.5% (inactive).

Consider `CCCCN(CC)C(=O)c1c[nH]c2ccc(S(=O)(=O)Nc3cccc(OC)c3)cc2c1=O`, for which the “activity change, negative = inhibition” value is 6.62% (inactive).

Regarding `COc1ccc(NC(=O)c2ccc3oc(=O)c(S(=O)(=O)c4ccc(F)cc4)cc3c2)c(OC)c1`, the “activity change, negative = inhibition” value was 1.46% (inactive).

For `COc1ccc(C(=O)CSc2c(C(C)C)cnc3c2c(=O)n(C)c(=O)n3C)cc1`, the “activity change, negative = inhibition” value was -5.41% (inactive).

For the molecule `Cc1ccc(S(=O)(=O)c2nnn3c2nc(N2CCN(c4ccccc4F)CC2)c2cc(Cl)ccc23)cc1C`, the “activity change, negative = inhibition” value is -2.54% (inactive).

With `Cn1c(C(=O)Nc2cccc(C(F)(F)F)c2)cc2c(=O)n3ccccc3nc21`, the “activity change, negative = inhibition” value is 86.5% (inactive).

As to `COc1ccc(-c2noc(CSc3nc(C)cc(=O)[nH]3)n2)cc1OC`, the “activity change, negative = inhibition” value was 4.68% (inactive).

Take `Fc1ccc(-c2ccc(NCCN3CCOCC3)nn2)cc1`: the Potency is 10 µM (active).

Take `Cc1cccc(NC(=O)c2ccc(F)c(S(=O)(=O)N(C)C3CCCCC3)c2)c1`: the “activity change, negative = inhibition” value is -8.84% (inactive).

`CC(C)CN1CCC1(C)C(=O)Nc1ccc(OC(F)F)cc1` (configuration not stated): the “activity change, negative = inhibition” value was -4.92% (inactive).

Take `CCOc1ccc(NC(=O)CSc2c3c(nc4ccccc24)CCCC3)cc1`: the “activity change, negative = inhibition” value is -14.3% (inactive).

With `Clc1ccc(CSc2nncn3c2cc2occc23)cc1`, the “activity change, negative = inhibition” value was 1.37% (inactive).

Consider `O=C(Nc1cc(C(F)(F)F)ccc1Cl)c1nc2ccccc2nc1N1CCCCC1`, for which the “activity change, negative = inhibition” value is -4.7% (inactive).

For the molecule `CCOC(=O)c1ccc(CN(Cc2ccccc2)S(=O)(=O)c2ccc(Cl)cc2)cc1`, the “activity change, negative = inhibition” value is -0.273% (inactive).

For `Fc1ccc(-c2nc(Nc3cccc(Cl)c3)nc3c2COc2ccccc2-3)cc1`, the “activity change, negative = inhibition” value is 26.4% (inactive).

In the case of `COc1ccc(C2NC(=O)N(C)C3=C2C(=O)N(c2ccc(C(=O)O)cc2)C3)cc1` (configuration not stated), the “activity change, negative = inhibition” value was 5.54% (inactive).

Take `Oc1ccc(N=Nc2nccs2)c(O)c1`: the Potency was 8.91 µM (active).

As for `CCCC(=O)Nc1ccc2oc(-c3ccc(O)c(Br)c3)nc2c1`, the “activity change, negative = inhibition” value was 1.34% (inactive).

As for `Oc1ccc2ccccc2c1N=Nc1nccs1`, the Potency is 4.47 µM (active).

Regarding `CC1CC2=C(CC1/C=N/NC(N)=S)C(C)(C)CCC2` (configuration not stated), the Potency was 2.24 µM (active).

For `O=c1[nH]c2cc(Br)ccc2n2cccc12`, the “activity change, negative = inhibition” value is -1.34% (inactive).

With `CC(C)(C)C1CCc2c(sc(NC(=O)c3ccccc3F)c2C(=O)N2CCCCC2)C1` (configuration not stated), the “activity change, negative = inhibition” value was -15.3% (inactive).

As to `COc1ccc(CCNC(=O)CCCCn2c(=O)c3ccccc3n(Cc3ccccc3)c2=O)cc1OC`, the “activity change, negative = inhibition” value was 5.81% (inactive).

Take `Cc1ccc(NC(=O)C2CCN(S(=O)(=O)c3cc(-c4noc(C)n4)ccc3C)CC2)c(C)c1`: the “activity change, negative = inhibition” value was 1.29% (inactive).

Consider `Cc1ccc(CCNC(=O)c2ccc(CS(=O)(=O)Cc3cccc(C)c3)o2)cc1`, for which the “activity change, negative = inhibition” value was 6.21% (inactive).

Take `Cc1ccccc1-c1nc2cc(NC(=O)c3cccc(OCCC(C)C)c3)ccc2o1`: the “activity change, negative = inhibition” value was -0.847% (inactive).

In the case of `COC(=O)c1ccc(NC(=O)c2cccc3c2C(=O)N(C2CCCCC2)C3)cc1`, the “activity change, negative = inhibition” value was -5.32% (inactive).

With `O=C(Nc1ccc(Br)cc1)c1ccc(Br)c(S(=O)(=O)NCc2ccccc2)c1`, the “activity change, negative = inhibition” value was -23.8% (inactive).

As to `CC(C)Oc1ccc(NC(=O)c2cc3ccccc3o2)cc1`, the “activity change, negative = inhibition” value is -8.43% (inactive).

On to `O=C(Cn1cnc2c(oc3ccccc32)c1=O)Nc1ccc(OC(F)(F)F)cc1`, for which the “activity change, negative = inhibition” value was 7.7% (inactive).

Consider `COc1cccc(-c2nc(S(=O)(=O)c3ccc(C)cc3)c(NCc3ccccc3)o2)c1`, for which the “activity change, negative = inhibition” value is 0% (inactive).

With `CCCNC(=O)c1ccc(Cn2c(SCC(N)=O)nc3ccccc3c2=O)cc1`, the “activity change, negative = inhibition” value is -2.77% (inactive).

Consider `CCN1CCN(c2ncnc3c2cnn3-c2ccc(C)c(C)c2)CC1`, for which the “activity change, negative = inhibition” value is 2.92% (inactive).

For the molecule `Cc1oc(C)c2c(=O)cc(-c3ccc4c(c3)OCO4)cc(OC(=O)c3ccc(Cl)cc3)c12`, the “activity change, negative = inhibition” value was -2.3% (inactive).

For the molecule `CCCCN(CC(=O)Nc1cccc(S(=O)(=O)N2CCCC2)c1)Cc1nc2ccccc2c(=O)[nH]1`, the “activity change, negative = inhibition” value was 8.32% (inactive).

Consider `Cc1ccc(C)c(N2CCN(C(=O)Cc3c(C(=O)O)c(C)cn3C)CC2)c1`, for which the “activity change, negative = inhibition” value was -8.4% (inactive).

`COc1ccc(-c2nn3c(-c4ccc(OC)cc4)nnc3c3ccccc23)cc1`: the “activity change, negative = inhibition” value was -20.7% (inactive).

In the case of `COC(=O)c1c(NC(=O)c2ccc(Cl)c(Cl)c2)sc2c1CCCC2`, the “activity change, negative = inhibition” value was -15.6% (inactive).

`O=C(NCC(c1ccc2c(c1)OCO2)N1CCN(c2ccccc2)CC1)C(=O)Nc1ccccc1F` (configuration not stated): the “activity change, negative = inhibition” value is 15.1% (inactive).

Consider `CC1=NN(C(=O)Cc2ccc(C)cc2)C(O)(c2cccnc2)C1` (configuration not stated), for which the “activity change, negative = inhibition” value was -21.4% (inactive).

As for `CCOc1cc(C2c3c(-c4ccc(Br)cc4)n[nH]c3C(=O)N2c2ccc(Cl)cc2)ccc1O` (configuration not stated), the “activity change, negative = inhibition” value is -25.1% (inactive).

Turning to `CCc1ccc(NC(=O)c2cc(S(=O)(=O)NC3CCCCCC3)ccc2F)cc1`, the “activity change, negative = inhibition” value is -6.43% (inactive).

Consider `CCN(CC(=O)Nc1ccc(Cl)c(S(=O)(=O)N(C)C)c1)Cc1nc2ccccc2c(=O)[nH]1`, for which the activity change, negative = inhibition was 0.695% [at 0.307 µM] (inactive).

(Values after PubChem BioAssay AID624418 (National Center for Advancing Translational Sciences (NCATS), 2012).)
